Data as given in PubChem BioAssay AID932 (The Scripps Research Institute Molecular Screening Center, 2007).
The campaign covered roughly 200,000 compounds. About 5,100 (2.5%) were called active. The list comes from a sample in which actives are over-represented; it also holds similar structures and randomly drawn compounds. A number with no mark means an inactive call.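 The calls were made as follows: active = activation above the screen-wide mean activation plus 3 SD (cut at about 130% in these data); inactive = the rest.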

Assay: STAT1 signaling activators, primary screen, cell-based, HTS, luciferase reporter (AID 932);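 also: raw ratio to IFN-gamma control signal so 100% means no change and 0% no light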
Details: NIH 3T3 STAT1-luciferase reporter, IFN-gamma, luminescence; at 5.5 µM; hits give high values; 100% = IFN-gamma alone, no compound

Point of comparison: Cc1nn(C)c(C)c1CN(C(=O)CCc1nnc(Cc2c[nH]c3ccccc23)o1)C(C)C, activation (% of control) 99.9%. Against it:
- O=C(c1ccc(C(F)(F)F)cc1)C1CCCN(C(=O)c2csnn2)C1 (centres undefined) — lower, 87.3%
- N#CCC(=O)N/N=C/c1ccc(SCC(=O)Nc2ccccc2)o1 — higher, 108%
- O=C1COc2ccc(C(=O)COC(=O)c3cccnc3Cl)cc2N1 — higher, 109%
- O=C(N/N=C\c1ccc(Br)cc1)c1ccc(Cn2cccn2)o1 — higher, 118%
- O=C(N/N=C/c1ccc2c(c1)OCO2)c1ccc(Cn2cc([N+](=O)[O-])cn2)o1 — higher, 109%
- C=CCn1c(COc2ccc(F)cc2)nnc1SCC(=O)Nc1cccc(S(N)(=O)=O)c1 — lower, 97.8%
- Cc1c(/C=N/N2C(=O)C3C4C=CC(C4)C3C2=O)c2ccccc2n1C (centres undefined) — lower, 90.4%
- C/C(=N\OC(=O)c1ccccc1)c1c(C)nc2cc(C)ccn12 — lower, 99.5%
- Cc1ccc2nc(-c3ccc(NC(=O)CN(C)S(=O)(=O)c4ccccc4)cc3)sc2c1 — higher, 102%
- Cc1ccc(N(CC(=O)Nc2cccc(N(C)S(C)(=O)=O)c2)S(C)(=O)=O)cc1 — lower, 92.8%
- Cn1c(=N)n(CC(O)c2cccs2)c2ccccc21 (centres undefined) — lower, 95.5%
- ClC1(Cl)CC1CSc1ncn[nH]1 (centres undefined) — higher, 102%
- O=C(C1CCN(C2CCN(Cc3ccc4cc(F)ccc4n3)CC2)CC1)N1CCCC1 — lower, 98.4%
- N#Cc1c(N)nc2c(c1N)CC(C(F)(F)F)O2 (centres undefined) — lower, 92.8%
- Cc1nn(C)c(C)c1Sc1ccccc1N — lower, 99.2%
- CCn1c(CSc2nc(C)cc(C)n2)nnc1SCC(N)=O — higher, 103%
- Cc1ccc(/C=C/C(=O)Nc2ccc([N+](=O)[O-])c(NC(=O)/C=C/c3ccc(C)o3)c2)o1 — higher, 101%
- COc1ccc(S(=O)(=O)N2CCCCCC2)cc1C(=O)OCC(=O)Nc1cc(C)on1 — lower, 97%
- O=[N+]([O-])c1ccc(NCCCO)c(C(F)(F)F)c1 — higher, 105%
- CN(C(=O)COc1ccccc1)c1nnc(-c2ccncc2)s1 — higher, 107%
- CN(C(=O)c1ccno1)c1nnc(-c2cccnc2)s1 — higher, 102%
- COc1ccc(N=C2SC(C(=O)Nc3ccc(F)cc3)CC(=O)N2C)cc1 (centres undefined) — lower, 88.3%
- Cc1ccccc1NCC(=O)N/N=C\c1ccc([N+](=O)[O-])s1 — lower, 92.7%
- CN(C(=O)CSc1nnnn1-c1ccccc1)C1CCCCC1 — higher, 103%
- CN(C(=O)COc1ncnc2c1cnn2-c1ccccc1)C1CCCCC1 — lower, 94.4%
- Cc1nnnn1/C(=C\c1ccccc1)C(=O)OCC(=O)N1CC2(C)CC1CC(C)(C)C2 (centres undefined) — lower, 99.2%
- O=C(Nc1nnc(C2COc3ccccc3O2)o1)c1ccc(F)cc1 (centres undefined) — lower, 98.5%
- O=C(N/N=C/c1ccccn1)C12CC3CC(CC(C3)C1)C2 — higher, 103%
- OCCC1CN(Cc2cnc(-c3ccccc3)s2)CCN1CCc1ccccc1 (centres undefined) — higher, 100%
- C/C(=N\Nc1nc(Nc2ccccc2)nc(N2CCOCC2)n1)c1cccs1 — lower, 92.8%
- OCCNc1nc2ccccc2[nH]1 — higher, 104%
- O=C(NC1CCC(O)CC1)c1ccc(S(=O)(=O)NCc2ccco2)cc1 (centres undefined) — lower, 93.2%
- C/C(=N\NS(=O)(=O)c1ccc(Br)cc1)c1cccs1 — lower, 95.4%
- COc1cccc(/C(C)=N/Nc2ncc(Cl)cc2Cl)c1 — higher, 126%
- Cc1c(Cl)cnc(NC(=O)COC(=O)c2ccc(S(=O)(=O)NCc3ccco3)cc2)c1Cl — higher, 101%
- COc1cccc(CNC(=O)CCN2C(=S)NC(C)(C)CC2C)c1 (centres undefined) — higher, 100%
- CCN(CC)c1ccc(C(=O)c2cnc(/N=C/N(C)C)s2)cc1 — higher, 118%
- c1ccc(-c2noc(-c3cccs3)n2)nc1 — higher, 104%
- COc1nc(-c2ccc(Cl)cc2)ccc1-c1noc(-c2cccs2)n1 — higher, 108%
- CC(=O)Nc1ccc(CN2CCN(Cc3ccc(F)c(F)c3)C(CCO)C2)cc1 (centres undefined) — higher, 100%
- O=c1oc(-c2ccco2)nc2sc3c(c12)CCCCC3 — higher, 110%
- Cc1c(Br)ccc(NC(=O)COc2ccccc2C(N)=O)c1C — lower, 97.9%
- Cc1cc(NS(=O)(=O)c2ccc(NC(=O)c3cccc(OC(F)F)c3)cc2)nc(C)n1 — higher, 105%
- CCOC(=O)C1(Cc2ccc(Cl)cc2)CCN(C(=O)C2=NNC(=O)CC2)CC1 — lower, 96.4%
- CCOC(=O)C1(CCOc2ccccc2)CCN(C(=O)c2cncs2)CC1 — lower, 99.2%
- O=c1cc(CO)oc(C(Nc2cccc(C(F)(F)F)c2)c2ccccn2)c1O (centres undefined) — lower, 99.4%
- CCOc1cccc(C(=O)Nc2cccnc2)c1 — higher, 101%
- CCOC(=O)c1cc(NC(=O)c2cccnc2)cc(C(=O)OCC)c1 — lower, 96.5%
- O=C(N1CCCC1)C12CC3CC(C1)CC(C(=O)N1CCCC1)(C3)C2 — lower, 99.8%
- Cc1c(C(=O)NCc2ccccc2)cnn1-c1ccccc1 — higher, 101%
- CCCNC(=O)c1ccc(Cl)c(Cl)c1 — lower, 98.4%
- Cn1ncc(N2CCN(S(=O)(=O)c3ccc(Br)cc3)CC2)c(Cl)c1=O — higher, 110%
- COc1cc(C)c(Cl)cc1S(=O)(=O)n1ccnc1 — lower, 92.5%
- COCCNc1nc(N)c([N+](=O)[O-])c(NCCO)n1 — higher, 114%
- Nc1nc(NCCCN2CCOCC2)nc(Nc2ccccc2)c1[N+](=O)[O-] — higher, 103%
- Cc1nn(-c2ccccc2)c(NC(=O)c2cccs2)c(-c2ccc(Cl)cc2)c1=O — higher, 107%
- CC(C)(C)NS(=O)(=O)c1ccc(NC(=O)NC2CCCCC2)cc1 — higher, 103%
- CC(C)N1CCC(NC(=O)Nc2ccccc2)CC1 — lower, 95.4%
- COc1ccccc1-c1nnc(NC(=O)c2ccc3ncsc3c2)o1 — higher, 122%
- O=C(CC(=O)N/N=C\c1ccc(F)cc1)NCCc1ccccc1 — higher, 100%
- O=C(NNC(=O)C1C2CCC(C2)C1C(=O)O)c1ccc(Cl)cc1 (centres undefined) — higher, 110%
- Cc1ccccc1NC(=O)NNC(=O)OC(C)(C)C — higher, 103%
- CC(C)(C)OC(=O)N/N=C/c1ccc(C(=O)O)cc1 — higher, 104%
- COc1ccc(C(=O)C2CCCN(C(=O)c3cc4nc(C)cc(C)n4n3)C2)cc1F (centres undefined) — lower, 95.3%
- COc1ccc(-n2nc3c(c2NC(=O)c2ccc(N4C(=O)CCC4=O)cc2)CSC3)cc1 — lower, 96.7%
- NC(N)=N/N=C/c1ccc(Cl)c([N+](=O)[O-])c1 — lower, 93.6%
- Cc1ccc(NC(=S)NC(=O)c2ccc(-c3ccccc3)cc2)c(C)c1 — lower, 92%
- Cc1ccc(C)c(NC(=S)NNC(=O)c2csc(C)c2)c1 — lower, 97.8%
- Cc1ccccc1NC(=S)NNC(=O)c1cccc(Br)c1 — higher, 104%
- Cc1ccc(NC(=S)NC(=O)c2ccc(-c3ccccc3)cc2)cc1 — lower, 98.2%
- CCCN(C(=O)CSc1nnnn1C)c1c(N)n(Cc2ccccc2)c(=O)[nH]c1=O — higher, 101%
- COc1ccc(N/N=C2/CCCCC2=O)cc1 — higher, 105%
- CCn1cc(CN2CCCC(CNS(=O)(=O)Cc3ccccc3)C2)cn1 (centres undefined) — lower, 89.7%
- CN=c1scc(-c2cc(OC)ccc2OC)n1/N=C/c1c(C)[nH]c2ccccc12 — higher, 112%
- CCn1ccnc1CN1CCCC(C(=O)c2ccc3c4c(cccc24)CC3)C1 (centres undefined) — lower, 89.5%
- O=C(/C=C/c1ccc2c(c1)OCO2)NCc1ccc(F)cc1 — higher, 101%
- CC(NC(=O)Nc1ccc2c(c1)OCO2)c1ccncc1 (centres undefined) — lower, 97.9%
- COc1ccc(/C=C/C(=O)Nc2ccc3c(c2)OCCO3)cc1OC — lower, 96.8%
- CC(C)C(=O)Nc1cccc(C(=O)Nc2ccc3c(c2)OCO3)c1 — higher, 120%
- CCc1c(C)sc(NC(=O)/C=C/c2ccc3c(c2)OCO3)c1C(=O)OC — lower, 96.1%
- COc1ccc(OC)c(/C=C/C(=O)OCC(=O)Nc2ccc3c(c2)OCCO3)c1 — lower, 98.4%

With CN(C)c1ccc(/C=N/NC(=O)c2ccc(Cn3cc(Br)cn3)o2)cc1 the activation (% of control) was 135% (active).
In the case of Cc1cccc(N(CC(=O)Nc2ccc(-c3nc4ccc(C)cc4s3)cc2)S(C)(=O)=O)c1, the activation (% of control) is reported as 142% (active).
For Cc1ccc(/C=C/C(=O)Nc2cc(S(=O)(=O)N3CCCCCC3)ccc2OCC(F)(F)F)o1, the activation (% of control) was 139% (active).
For CN(C(=O)c1ccccn1)c1nnc(-c2ccccn2)s1, the activation (% of control) was 142% (active).
For CN(C(=O)CSc1nncc2ccccc12)C1CCCCC1, the activation (% of control) was 131% (active).
In the case of C/C(=N\Nc1nc2ccccc2[nH]1)c1cccs1, the activation (% of control) is reported as 147% (active).
With C/C(=N\Nc1ncc(Cl)cc1Cl)c1cccs1 the activation (% of control) was 143% (active).
With C/C(=N\Nc1ncc(Cl)cc1Cl)c1ccc(S(=O)(=O)NCc2ccco2)cc1 the activation (% of control) was 131% (active).
With c1csc(-c2nc(-c3ccncc3)no2)c1 the activation (% of control) was 130% (active).
With CCOC(=O)C1(Cc2ccccc2C(F)(F)F)CCN(C(=O)c2cc(C)n(C)n2)CC1 the activation (% of control) was 131% (active).
For CCOC(=O)c1ccc(-c2ccc(C(=O)Nc3cccnc3)o2)cc1, the activation (% of control) was 132% (active).
For CCCNC(=O)c1c(Cl)cnn1-c1ccc(C)cc1, the activation (% of control) was 142% (active).
For CNc1nc(Nc2ccc(C)c(Cl)c2)nc(N)c1[N+](=O)[O-], the activation (% of control) was 142% (active).
With CC(C)c1ccc(NC(=O)NC2CCCCC2)cc1 the activation (% of control) was 180% (active).
With Cc1nn2cc(-c3ccc(Cl)cc3)cnc2c1Br the activation (% of control) was 140% (active).
With C/C(=N\NC(=O)OC(C)(C)C)c1ccc[nH]1 the activation (% of control) was 130% (active).
In the case of Cc1cc(C(=O)NNC(=S)Nc2ccccc2C)cs1, the activation (% of control) is reported as 130% (active).
With Cc1ccc(C(=O)NC(=S)Nc2ccccc2C)cc1 the activation (% of control) was 130% (active).
With Cc1ccc(N/N=C2\COC(C)(C)CC2=O)cc1 the activation (% of control) was 142% (active).
With Cc1cccc(NC(=O)Nc2ccc3c(c2)OCO3)n1 the activation (% of control) was 168% (active).
For Cc1cccc(NC(=O)/C=C/c2ccc3c(c2)OCO3)n1, the activation (% of control) was 135% (active).
With COc1cccc(/C=C/C(=O)Nc2ccc3c(c2)OCCO3)c1 the activation (% of control) was 129% (active).
